# Compounds with a hit are over-represented: about 12% of the library has one in this group of screens.
# Shiga inhibitor – blocks Shiga toxin action in Vero cells; Vero cells, Shiga toxin protein synthesis inhibition reporter; inhibition, % at 38.7 µM; 290,000 tested, 9.2% active; AID 2315; in the data active = inhibition mostly above about 28%, no sharp cut-off; inactive = mostly below about 43%; also: 0% is about no effect
# Cycloheximide cs – affects cycloheximide protein synthesis inhibition readout, counter-screen. 300,000 tested, 12% active. AID 2314. max response, %. cell reporter, cycloheximide protein synthesis inhibition counterscreen; in the data active = max response mostly above about 13%, no sharp cut-off; inactive = mostly below about 14%; also: read at 38.3 µM for the half of the compounds with a filed dose; 0% is about no effect
# Lassa entry inh – Lassa virus entry inhibition | Lassa virus pseudotype entry inhibition, cell reporter | Potency, µM (doses to about 37.9 µM), for inactives: at the top dose activity change, negative = inhibition, most hits filed as inhibitors | 300,000 tested, 1.2% active; calls by dose curve; tested in HEK293 cells; also: potency is read from the fitted curve at half-maximal effect; % is scaled to controls: 0 for no effect and ±100 for the full control effect; nearly all actives have a fitted effect of over 50% in size
# MARV entry inh – Marburg virus entry inhibition; Marburg virus pseudotyped entry inhibition, cell reporter; Potency, µM (titrated, usually from 37.8 µM), without a hit: at the top dose activity change, negative = inhibition, actives largely listed as inhibitors; 300,000 tested, 1.8% active; AID 540276; calls by dose curve; tested in HEK293 cells; also: potency is read from the fitted curve at half-maximal effect; % is scaled to controls: 0 for no effect and ±100 for the full control effect
# * = called active by the depositor; ? = inconclusive; / = no result given; + = active, no number; [ ] = dose if it differs, or a comment.
SMILES,Shiga inhibitor,Cycloheximide cs,Lassa entry inh,MARV entry inh
O=C(NC(=O)c1ccccc1F)OCc1ccc(Cl)cc1Cl,69.3*,26.4*,?,13.9%[46.1 µM]
Cc1ccc(-c2nc(-c3ccncc3)no2)cc1C,132.9*,51.8*,?,?
Cn1c(/C=C/c2ccccc2[N+](=O)[O-])nc2ccccc2c1=O,33.4,9.2*,-7.7%[46.1 µM],-15.0%[46.1 µM]
O=C(N/N=C/c1ccccc1)c1ccc(NC(=O)c2ccc(F)cc2)cc1,57.7*,48.5*,/,21.5%[46.1 µM]
COc1ccc(OC)c(-c2cc(C(=O)N3CCc4ccccc4C3)no2)c1,-10.6,7.5,?,-6.8%
CCOC(=O)C1(Cc2cccc(OC)c2)CCCN(C(=O)c2cc(CC(C)C)[nH]n2)C1 (configuration not stated),86.6*,53.2*,?,11.2%
COc1ccc(N2CCN(CC(=O)Nc3cccc(S(=O)(=O)N4CCOCC4)c3)CC2)cc1,-12.2,0.7,-10.0%,1.1%
COc1cccc(C(=O)Nc2ccc(-c3nc4ccccc4o3)c(O)c2)c1,53.2*,13.8,-13.3%,-22.4%
CCOc1cc(/C=C(\C#N)c2nc3ccccc3[nH]2)ccc1OC(C)C(=O)O (configuration not stated),76.6*,30.2*,/,/
CC(C)(C)n1nnnc1C(c1ccc(C(F)(F)F)cc1)N(Cc1ccc(F)cc1)Cc1ccco1 (configuration not stated),+,13.0*,?,?
Cc1ccc(C)c(N2CCN(C(=O)CCS(=O)(=O)c3ccc4c(c3)oc(=O)n4C)CC2)c1,-3.4,19.0,-13.4%[46.1 µM],-19.3%[46.1 µM]
CN1CCC(N(C)c2nc(-c3ccc([N+](=O)[O-])cc3)nc3ccccc23)CC1,-12.1,-4.3,?,11.2µM*
Cc1oc2c(c(C)cc3oc(=O)c(CC(=O)NCCc4ccccc4F)c(C)c32)c1C,/,/,1.4%[46.1 µM],16.8%[46.1 µM]
COc1ccc(C(O)c2nccn2C)cc1 (configuration not stated),-16.9,-2.3,1.4%,11.9%
CCCCCc1ccc(-c2cn(CCCOCc3ccccc3)nn2)cc1,-2.8,-1.9,/,/
CCOc1ccc(-c2csc(NC(=O)CSC3=NC(=O)CN3C(C)=O)n2)c2ccccc12,-9.9,-5.9,?,-26.8%
Cc1cccn2c(=O)c3cc(C(=O)NC4CCCC4)c(=N)n(CCCN4CCOCC4)c3nc12,-2.3,-8.7,-11.9%[46.1 µM],3.55µM*
O=C(Nc1ccc(Cl)c(Cl)c1)Nc1ccc(Br)cc1F,13.0,10.2,?,?
Cc1occc1-c1nnc(SCC(=O)c2ccc(F)cc2)o1,147.3*,37.4*,10.5%,2.3%
CCOc1ccc(-n2c(C)nc(O)c2N=Nc2ccccc2)cc1,67.4,17.3*,12.0%,?
CCNC(=S)N/N=C/c1ccc(C(=O)O)cc1,4.7,8.7,?,-6.7%
COc1cccc(C(=O)N/N=C(\C)CC(=O)Nc2ccc(N(C)C)cc2)c1,56.8,40.9*,-12.8%,12.2%
CCOC(=O)c1nn(-c2ccc(OC)cc2)c(=O)c2c(NC(=O)Cc3ccccc3)scc12,-1.5,9.7,/,/
COc1ccc(OC)c(Nc2c3ccccc3nc3ccccc23)c1,16.3,8.3,?,6.31µM*
COc1ccc(CCC(=O)NCCOc2ccc(Cl)cc2)cc1,40.2,31.7*,7.6%,3.6%
SMILES,Shiga inhibitor,Cycloheximide cs,Lassa entry inh,MARV entry inh
CC(C)(C)NC(=O)c1ccnc(C(C)(C)C)c1,66.3,8.5,4.6%,5.3%
O=C(ONC1=NCCCCC1)c1c(F)cccc1F,-3.1,18.2*,-23.6%,?
O=C(CNC(=O)c1sc2ccccc2c1Cl)NCc1ccccc1,35.3,7.1,?,?
Cn1cc(CN2CCCC(C(=O)c3cc(F)ccc3F)C2)c2ccccc21 (configuration not stated),-17.2,1.6,?,10µM*
COc1ccccc1CCC(=O)NNC(=O)c1ccc(Br)cc1,6.6,11.8,7.8%[46.1 µM],?
COc1ccc(OC)c(Nc2ccc(Nc3cc(OC)ccc3OC)nn2)c1,-6.1,-4.0,-15.3%,?
COc1ccc(CN(C(=O)Cc2coc3ccc(C)cc23)C2CCS(=O)(=O)C2)cc1 (configuration not stated),/,/,-9.5%[46.1 µM],-1.2%[46.1 µM]
O=[N+]([O-])c1cccc(N=NN(CCO)c2cccc([N+](=O)[O-])c2)c1,-7.9,-2.2,-17.6%,-19.9%
Cc1ccccc1N=C1NC(=O)/C(=C/c2cccn2C)S1,16.6,13.3*,/,/
CS(=O)(=O)c1ccc(Cl)c(NC(=O)c2cc(S(=O)(=O)N3CCOCC3)ccc2N2CCCC2)c1,/,/,-1.4%,-1.7%
CC1=NN(C(=O)c2ccoc2C)C(O)(C(F)(F)F)C1 (configuration not stated),44.1*,50.1*,5.3%,3.9%[46.1 µM]
O=C(Nc1cccc(Cl)c1)Nc1sccc1-c1nc2ccccc2s1,57.5,17.3,-21.4%,?
COc1ccc(/C=C(/C#N)c2nc(-c3ccc(-c4ccccc4)cc3)cs2)cc1OC,/,/,12.1%[46.1 µM],/
COc1ccc(-c2sc(C(=O)c3ccc(Cl)cc3Cl)cc2CC(=O)O)cc1,-1.5,-3.0,?,?
CC(=O)Nc1ccc(NC(=O)c2csnn2)cc1,/,/,20.1%[46.1 µM],3.9%[46.1 µM]
CCNC(=S)N/N=C/c1cccc(C)c1,56.0*,36.9*,?,?
O=C(NCc1ccccc1)c1ccc(NC(=O)C2CCCO2)cc1 (configuration not stated),-10.4,1.9,-2.6%[46.1 µM],2.1%[46.1 µM]
CCC(C)NC(=O)CSC1=Nc2ccccc2C2=NC(CC(=O)NCc3ccccc3)C(=O)N12 (configuration not stated),-0.9,-2.1,7.8%,-11.2%
CC(C)(C)c1ccc(C(=O)Nc2ccc(Cl)cc2)cc1,100.6*,42.8*,?,?
CC1CCC(NC(=O)C(=O)Nc2ccc3c(c2)OCO3)CC1 (configuration not stated),116.4*,57.1*,-19.9%[46.1 µM],?
CC1(C)CC(=O)c2sc(NS(=O)(=O)c3ccc(Cl)cc3)nc2C1,0.4,-8.5,9.6%,-0.9%[46.1 µM]
CCC(CC)c1nn2c(=O)cc(COc3ccc(NC(=O)c4ccc(Cl)cc4)cc3)nc2s1,/,/,-13.5%[46.1 µM],1.2%[46.1 µM]
C/C(CC(=O)Nc1ccc(N(C)C)cc1)=N\NC(=O)c1ccccc1O,/,16.3*,/,/
CCn1cc(NC(=O)CCl)c(C)n1,18.3,6.3,/,/
Nc1nc(NCCCN2CCOCC2)nc(NCc2ccccc2)c1[N+](=O)[O-],2.0,-1.2,?,?
SMILES,Shiga inhibitor,Cycloheximide cs,Lassa entry inh,MARV entry inh
CCN1CC(c2ccccc2)C(c2ccc(Cl)cc2)=N1 (configuration not stated),11.2,-2.3,1.4%,?
Cc1cc(C(=O)CSc2nnc(-c3ccc4c(c3)OCO4)o2)c(C)n1-c1ccc(F)cc1,25.5,7.1,-2.3%,11.5%
CCOc1ccccc1NC(=O)C1CCN(C(=O)C2CC(=O)N(c3ccc(C)cc3)C2)CC1 (configuration not stated),-0.3,-6.8,6.0%[46.1 µM],?
CCC(=O)Nc1ccc2oc(-c3ccccc3Br)nc2c1,122.0*,49.0*,?,?
Cc1ccc(C#N)c(SCC(=O)Nc2nccs2)n1,68.3*,52.6*,/,/
CCCCNC(=O)Nc1ccc(C2SCCS2)cc1,86.5*,47.0*,-18.0%,?
N/C(=N\OC(=O)c1cccc(Br)c1)c1ccc(Br)cc1,0.4,-0.8,26.8%,4.2%
O=C(N/N=C/C=C\c1ccccc1[N+](=O)[O-])c1ccco1,-2.4,11.6,/,/
COc1ccc(NC(=O)c2ccc(Cc3ccc(C)cc3)o2)cc1,29.2,24.1*,?,?
CCOC(=O)c1cnc2ccc(OC)cc2c1NCc1ccccc1,-10.4,-2.5,25.3%,?
Cc1ccsc1/C=C1/C(=O)NN(c2ccccc2)C1=O,82.3*,40.1*,-0.1%,?
COc1ccccc1Nc1nc(N)nc(CSc2ncccn2)n1,95.9*,28.0*,6.8%,6.7%
CNC(=O)c1cccn(Cc2cc(C(F)(F)F)cc(C(F)(F)F)c2)c1=O,-1.9,3.8,?,-19.3%[46.1 µM]
Cc1[nH]n(-c2ccccc2)c(=O)c1/C=C1\C=NN=C1c1ccccc1,97.8*,66.9*,29.9%,-9.5%[14.2 µM]
